Compounds with a hit are over-represented: about 3.4% of the library has one in this group of screens.
ADAM10 inh = inhibitors of human ADAM10 | 0.62% of 370,000 active | O14672 | recombinant ADAM10, EDANS/DABCYL FRET peptide cleavage, 3 h | inhibition, % at 7 µM;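 active means inhibition above a per-campaign cutoff equal to the mean of compounds falling between control-based bounds plus 3 SD, cut at about 20% in these data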;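 further: 0% = DMSO wells while the 100% control is not disclosed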
KLK7 zymogen act = proKLK7 (human) activation, primary screen. AID 652039. 0.9% of 370,000 active. P49862. purified proKLK7, EDANS-DABCYL substrate fluorescence; 100% is mature enzyme control, 0% vehicle. activation, % at 7 µM;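 active means activation above the mean of all tested compounds plus 3 SD, computed per campaign excluding outliers beyond control limits, cut at about 13% in these data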
Target sequence (P49862 whole entry, looked up): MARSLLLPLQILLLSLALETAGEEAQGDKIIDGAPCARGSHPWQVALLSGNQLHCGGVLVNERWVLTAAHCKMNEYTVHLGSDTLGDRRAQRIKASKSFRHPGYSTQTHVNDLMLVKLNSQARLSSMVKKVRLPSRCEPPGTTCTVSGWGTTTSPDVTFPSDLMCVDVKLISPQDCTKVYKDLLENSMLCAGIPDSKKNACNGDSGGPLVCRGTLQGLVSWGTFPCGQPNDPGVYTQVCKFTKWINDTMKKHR
PLC-beta3 inh = inhibitors of human phospholipase C beta3 | Purified PLC-beta3, fluorogenic substrate, fluorescence | inhibition, % at 12.2 µM | Q01970 | 0.18% of 370,000 active; in the data active means inhibition above about 11%;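 further: 0% = median of compound wells on plate and 100% = full blocker control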
ADAM17 inh = inhibits human ADAM17 | recombinant ADAM17, EDANS/DABCYL FRET peptide cleavage | inhibition, % at 6.95 µM | 0.83% of 370,000 active | AID 720648;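 active means inhibition above the mean of compounds lying between control limits plus 3 SD, set per campaign, cut at about 8.5% in these data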;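 further: 0% = DMSO-only wells as the low control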
PLC-gamma1 inh = PLC-gamma1 (human) inhibition, primary screen; P19174; purified PLC-gamma1, fluorogenic substrate, fluorescence; inhibition, % at 12.2 µM; 0.84% of 370,000 active; AID 720700; in the data active means inhibition above about 9.5%
HGIII-sPLA2 inh = Blocks human group III sPLA2 activity; Q9NZ20; QFRET BODIPY PC-A2 liposome hydrolysis, fluorescence; AID 743126; inhibition, % at 12.2 µM; 0.56% of 370,000 active;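 active means inhibition above mean plus 3 SD of compounds lying within the high and low control bounds, cut at about 19% in these data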;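 further: 0% = median of test compound wells and 100% = no enzyme DMSO wells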
proKLK7 act conf = confirmation of human kallikrein-7 zymogen activators | purified proKLK7, EDANS-DABCYL substrate fluorescence; scaled: vehicle 0, mature enzyme 100 | AID 686949 | shares compounds with KLK7 zymogen act | 68% of 3,200 active | activation, % at 7 µM;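 active means activation, as change over the incubation, above the mean of all tested compounds plus 3 SD, cut at about 13% in these data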
EDANS-DABCYL int = optically interferes with EDANS-DABCYL signal, flagging KLK7 hits. shares compounds with KLK7 zymogen act. EDANS-DABCYL substrate fluorescence interference, no enzyme, 4 h; solvent 0%, active enzyme control 100%. activation, % at 7 µM. 80% of 3,200 active. AID 686952;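 active means activation above the all-compound mean plus 3 SD, ignoring values outside control-based bounds, cut at about 4.8% in these data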;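 further: value is the 4 h activation minus the activation read at time zero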
K7 EDANS ctr = counter-screen for kallikrein-7 activators: EDANS-DABCYL interference, dose response | shares compounds with KLK7 zymogen act | EDANS-DABCYL peptide fluorescence interference, no enzyme | EC50, µM | 20% of 250 active;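 active means compounds that raise the fluorescence signal in this interference counterscreen, with EC50 at or below 10 µM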;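 further: intact quenched peptide substrate alone read at 355 nm excitation and 520 nm emission; signal is fluorescence gain from T0 to T4 after four hours at room temperature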
An asterisk follows results filed as active; i = inactive; nt = not tested or not shown.

SMILES	ADAM10 inh	KLK7 zymogen act	PLC-beta3 inh	ADAM17 inh	PLC-gamma1 inh	HGIII-sPLA2 inh	proKLK7 act conf	EDANS-DABCYL int	others
CS(=O)(=O)NN1C(=O)c2ccccc2NC1c1cccs1 (stereo not drawn)	i	63*	-458	-199	-421	-3	0	11*
CCC(=O)NC(c1cc(Cl)c2cccnc2c1O)C1CC1 (stereo not drawn)	2	0	-8	2	-9	10	nt	nt
CCOC(=O)[C@]12CCCCC/C=C\1N(CCc1ccc(Cl)cc1)C(=O)[C@H]2CC(=O)NCC1CCCCC1	12	0	4	6	2	-6	nt	nt
Cc1c(C)c2c(OCC(=O)N[C@@H](Cc3ccccc3)C(=O)O)cc3c(c2oc1=O)CCC(C)(C)O3	i	56*	i	i	i	-14	59*	58*
Cc1ccc(NC(=O)c2ccc(CN3CC(=O)N4CCCCC4C3=O)cc2)c(C)c1 (stereo not drawn)	2	1	3	-1	3	5	nt	nt
CC(=O)c1ccc(-c2ccc(C(=O)NCC3CCCO3)o2)cc1 (stereo not drawn)	i	29*	-497	i	-408	2	43*	45*
CC1CC(C)CN(CCCNC(=O)c2cc3c(s2)-c2ccccc2OC3)C1 (stereo not drawn)	i	44*	i	i	i	-7	-37	-60
CC(C)(C=O)Cc1cc(C(C)(C)C)c(O)c(C(C)(C)C)c1	-9	0	0	-4	-2	6	nt	nt
NC(=O)[C@@H]1CC2(CC(c3cccc(NC(=O)COc4ccc(Cl)cc4)c3)=NO2)CN1C(=O)c1ccccc1 (stereo partly drawn)	-6	0	1	3	4	-43	nt	nt
Cc1cccc(OCCC(=O)OCC(=O)N2c3ccccc3NC(=O)C2(C)C)c1	0	0	2	-2	1	-16	nt	nt
Cc1ccsc1C1Nc2ccccc2-c2nc3ccccc3n21 (stereo not drawn)	i	63*	i	i	i	16	-21	-19
Cc1onc(C(=O)N2CCN(C(c3ccc(F)cc3)c3ccc(F)cc3)CC2)c1[N+](=O)[O-]	10	nt	5	3	4	-41	nt	nt
CC1=C(C#N)C(c2ccc(O)cc2)C2=C(CC(C)(C)CC2=O)N1 (stereo not drawn)	-181	5	-117	-61	-103	-1	nt	nt
CC(C)C(=O)Nc1ccc(NC(=S)NC(=O)c2ccccc2F)cc1	-4	0	-5	-4	-1	-1	nt	nt
O=C(NCC(=O)N(c1cccnc1)C(C(=O)NC1CCCC1)c1ccccc1)c1ccco1 (stereo not drawn)	0	1	4	1	-1	-2	nt	nt
N=c1c(C(=O)NC2CCCC2)cc2c(=O)n3ccccc3nc2n1CC1CCCO1 (stereo not drawn)	i	105*	i	i	i	2	33*	25*	K7 EDANS ctr=>69
COc1cccc(N2CCN(C(=O)c3cc4c(s3)-c3ccccc3OC4)CC2)c1	-253	24*	-156	-75	-124	-9	4	21*
CCOC(=O)c1cc(=O)n2c(nc3ccccc32)[nH]1	i	23*	i	i	i	6	77*	79*
CC(C)CNS(=O)(=O)c1ccc(CCC(=O)O)cc1	0	-1	-3	-3	3	3	nt	nt
C=CCNC(=O)c1cc2c(=O)n3ccccc3nc2s1	i	52*	i	i	i	-1	59*	69*
CC(Oc1ccc2oc(-c3ccccc3)c(C(=O)O)c2c1)C(=O)O (stereo not drawn)	i	5	-348	-226	-273	-2	nt	nt
O=C(COC(=O)c1ccccc1NCCO)NCc1cccs1	i	18*	-459	-345	-427	7	19*	21*
CCN(CC)Cc1c(O)ccc2c(=O)c(Oc3ccccc3OC)c(C)oc12	i	89*	i	i	i	-1	65*	69*

Screens deposited in PubChem by The Scripps Research Institute Molecular Screening Center.
